Assay results as given in article PMC4336329 (PLoS ONE, 2015).
Hit rate of the full screen: of about 310,000 compounds, about 14,000 (4.5%) showed an effect of 50% or more. Effects have a minus sign here. Only a selection was taken, and strong results are over-represented in it overall.

target: human ether-à-go-go-related gene (hERG) potassium channel (human, UniProt Q12809); assay: primary screen, population patch clamp on CHO cells stably expressing hERG; higher = less effect of the substance
Sequence (Q12809 whole entry, looked up): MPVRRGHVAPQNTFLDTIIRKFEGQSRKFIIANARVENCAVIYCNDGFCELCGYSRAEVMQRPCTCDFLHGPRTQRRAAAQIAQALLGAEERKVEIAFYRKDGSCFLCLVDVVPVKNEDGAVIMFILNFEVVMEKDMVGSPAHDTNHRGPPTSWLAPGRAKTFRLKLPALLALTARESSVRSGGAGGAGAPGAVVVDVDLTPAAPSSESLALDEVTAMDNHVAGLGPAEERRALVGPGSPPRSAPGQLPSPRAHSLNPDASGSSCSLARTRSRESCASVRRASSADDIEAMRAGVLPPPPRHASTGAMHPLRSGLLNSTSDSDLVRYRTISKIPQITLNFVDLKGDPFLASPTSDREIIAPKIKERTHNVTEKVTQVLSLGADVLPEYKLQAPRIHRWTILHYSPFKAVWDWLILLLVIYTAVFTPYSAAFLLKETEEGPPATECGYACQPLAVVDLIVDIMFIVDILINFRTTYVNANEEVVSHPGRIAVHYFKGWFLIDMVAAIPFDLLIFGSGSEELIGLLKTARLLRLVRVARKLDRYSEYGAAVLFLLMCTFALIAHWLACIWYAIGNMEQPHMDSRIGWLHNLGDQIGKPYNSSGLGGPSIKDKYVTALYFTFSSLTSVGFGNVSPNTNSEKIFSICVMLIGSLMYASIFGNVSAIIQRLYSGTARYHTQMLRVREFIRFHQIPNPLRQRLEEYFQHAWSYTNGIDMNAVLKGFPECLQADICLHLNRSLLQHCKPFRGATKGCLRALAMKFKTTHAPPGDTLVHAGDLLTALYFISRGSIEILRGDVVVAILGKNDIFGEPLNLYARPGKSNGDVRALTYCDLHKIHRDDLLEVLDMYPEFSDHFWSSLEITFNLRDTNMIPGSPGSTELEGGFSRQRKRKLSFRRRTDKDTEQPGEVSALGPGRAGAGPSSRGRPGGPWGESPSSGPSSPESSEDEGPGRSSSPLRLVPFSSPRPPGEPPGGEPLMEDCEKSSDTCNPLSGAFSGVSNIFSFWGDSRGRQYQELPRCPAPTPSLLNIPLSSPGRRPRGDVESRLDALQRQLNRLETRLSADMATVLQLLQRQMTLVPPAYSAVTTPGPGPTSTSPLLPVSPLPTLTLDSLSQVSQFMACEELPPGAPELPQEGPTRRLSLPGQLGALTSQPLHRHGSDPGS
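Note: peak tail current of the secondary pulse compared with the same well before compound.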

Compound | hERG current change (%, negative = inhibition) at 10uM [%]
O=C(COc1ccccc1)N1CCN(c2ncnc3c2cnn3-c2ccccc2)CC1 | -73.6
CC1(OC(=O)CCc2ccccc2)C(=O)C=C2C=C(c3ccc(C#N)cc3)N(Cc3ccco3)C=C2C1=O (stereo not shown) | -38.9
COc1ccc(/C=N/NC(=O)c2ccoc2C)cc1O | -4.47
COc1cccc(NC(=S)NCCCN2CCOCC2)c1 | 16.7
COc1ccc(NC(=O)c2cc([N+](=O)[O-])ccc2NC(=O)CNCc2ccccn2)c(OC)c1 | 7.29
NCCNC(=O)c1c(NC(=O)c2ccccc2)sc2c1CCCC2 | 15.4
O=C(O)CN1C(=O)/C(=C\c2cc([N+](=O)[O-])ccc2OCc2ccccc2Cl)SC1=S | 29.4
CCCOc1ccc(/C=C2\SC(N)=NC2=O)cc1OC | 3.66
CS(=O)(=O)Nc1cccc(-c2cnc3ccccc3n2)c1 | -70.4
Cc1cc(NS(=O)(=O)c2ccc(NC(=O)CCc3ccccc3)cc2)no1 | 12.2
COC(=O)c1c(SCC(=O)Nc2ccc(C)c(C)c2)nc(=O)[nH]c1C | 2.16
COc1cccc(CN2CCCC(C(=O)c3ccc4c(c3)OCO4)C2)c1O (stereo not shown) | -65.5
Cc1ccc(C)c(CN2CCC(n3nccc3NC(=O)C3CCCC3)CC2)c1 | -69.9
O=C(Nc1cccnc1)c1cc(-c2ccc(F)cc2)on1 | 10.9
O=C(NC(=S)N1CCN(c2ccc([N+](=O)[O-])cc2)CC1)c1ccco1 | -61.2
Cc1ccc(S(=O)(=O)N2CCOCC2)cc1NC(=O)Cn1ccsc1=N.Cl | -5.64
Cc1cccc(/C(N)=N/OC(=O)c2ccc(Cl)cc2Cl)c1 | 8.46
CCc1cc(C(=O)N2CCCC(C(=O)c3cccc(OC(C)C)c3)C2)n(C)n1 (stereo not shown) | -6.49
O=C(C(=O)N1CCCc2ccccc21)c1c[nH]c2ccccc12 | 4.5
Cc1cccc(CN2CCC(CNC(=O)Cn3ncc4c([nH]c5ccccc54)c3=O)CC2)c1 | -23.1
O=C(Cn1nnc(-c2ccccc2)n1)NNC(=O)c1cccc([N+](=O)[O-])c1 | 26.3
N#CC1=C(Nc2ccccc2)SC=C(c2ccc(Cl)c(Cl)c2)N=C1N1CCOCC1 | -50.9

Compound | hERG current change (%, negative = inhibition) at 10uM [%]
Cc1cccnc1NC(=O)C1CCN(S(=O)(=O)c2cccs2)CC1 | -6.07
COC(=O)C1C2C=CC3(CN(c4cccc(Cl)c4)C(=O)C13)O2 (stereo not shown) | 2.49
CN1CCCN(C(=O)COc2ccc(Br)cc2)CC1 | -17.3
O=C(COC(=O)c1cccc2ccccc12)NCCCc1ccccc1 | 0.562
N#Cc1cccc(NC(=O)CN2CCCCCC2)c1 | -10.9
CCCCCn1nc(C)c(/C=N/NC(=O)c2ccoc2C)c1C | -43.8
Cc1c(C(=O)N2CC(C)OC(C)C2)sc2nc(-c3ccc(F)cc3)cn12 (stereo not shown) | -38.4
O=C(NCc1cccnc1)c1ccc(COc2ccccc2Cl)cc1 | 4.47
CCn1c2ccccc2c2nnc(SCCN3CCCCC3)nc21 | -39.1
COC(=O)CCCC(=O)N1CCCC(C(=O)c2ccccc2SC)C1 (stereo not shown) | -8.08
CCOc1ccccc1C(=O)NCC(=O)NC(C)c1ccc(-n2ccnc2)cc1 (stereo not shown) | -70.9
O=C(CN(c1ccc([N+](=O)[O-])cc1)S(=O)(=O)c1ccccc1)N1CCCCC1 | -61.9
COc1cccc(-c2nn(Cc3ccccc3)cc2CO)c1 | 8.47
CC(C)CNC1=CC(=O)CC(c2ccco2)C1 (stereo not shown) | 6.11
Cc1sc(NC(=O)C2CCCCC2C(=O)O)c(C(N)=O)c1-c1ccc(C(C)C)cc1 (stereo not shown) | -9.39
CCCNC(=S)NC1CC2CCCC(C1)N2CC(C)C.Cl (stereo not shown) | 13.1
COc1cccc(-c2nn(-c3ccc(C)cc3)cc2C(=O)N(C)CC(=O)Nc2cccc(F)c2)c1 | 0.34
CCCn1c(SCc2cc(=O)[nH]c3ccccc23)nc2c1c(=O)n(C)c(=O)n2C | -7.61
CC(NCc1ccc(Cl)cc1Cl)C(O)c1ccccc1.Cl (stereo not shown) | -26.6
COc1ccc2nc(Nc3nc4cc5c(cc4s3)OCO5)sc2c1 | 6.67
O=C(CCc1ccccc1)NCC(=O)N/N=C/c1ccc(O)cc1O | -8.41
COc1ccc(C)cc1NC(=O)CN1C(=O)COc2ccc(S(=O)(=O)N3CCC(C)CC3)cc21 | 26.3

Compound | hERG current change (%, negative = inhibition) at 10uM [%]
S=c1[nH]c2ccc(Cl)cc2s1 | 21.1
COc1cccc(CNc2nc(-c3cccnc3)nc3ccccc23)c1 | -15.6
CCOC(=O)N1CCC(N(CCN(C)C)C(=S)Nc2cccc(C)c2)CC1 | 4.81
COc1ccc2[nH]c3c(=O)n4c(nc3c2c1)SCC4 | 6.11
CC1Cc2ccccc2N1C(=O)COC(=O)CNC(=O)c1ccc(Br)o1 (stereo not shown) | -60.2
CCC(C)(C)NC(=O)C(c1ccc(F)cc1)N(Cc1ccc(OC)cc1)C(=O)c1cnccn1 (stereo not shown) | -11.8
COc1ccc(OCC(=O)N2CCN(C3CCC(c4ccccc4)CC3)CC2)cc1 (stereo not shown) | -54.4
CCOC(=O)c1ccc(-n2c(CN3CCN(CC)CC3)nc3ccc([N+](=O)[O-])cc3c2=O)cc1 | -55
Cc1ccc(N(CC(O)CN2CCCC2)S(=O)(=O)c2ccccc2)cc1 (stereo not shown) | -68.2
Cc1oc2cc3c(C(=O)N4CCCCC4)c(C)oc3cc2c1C(=O)N1CCCCC1 | 5.17
CCC(=O)N1N=C(c2ccc(Cl)cc2)CC1c1ccco1 (stereo not shown) | 0.74
CN(CC(=O)Nc1ccccc1Br)C(=O)c1ccc(-c2ccc(Cl)cc2)o1 | 5.51
Cc1ccc(C(=O)CCC(=O)N2CCC(C(N)=O)CC2)cc1 | 32
CS(=O)(=O)N1CCC(C(=O)Nc2cccc(C(F)(F)F)c2)CC1 | -14.2
O=c1[nH]c(CN2CCOCC2)nc2cc(Cl)ccc12 | -10.4
CCc1ccc(C(=O)COC(=O)CNC(=O)c2ccco2)cc1 | -18.2
Cn1c(=O)cc(OCC(=O)NCCCN2CCN(c3ccccc3F)CC2)c2ccccc21 | -45.4
CC1CC(C)CN(C(=O)CCC(=O)Nc2nnc(C(C)C)s2)C1 (stereo not shown) | 12.6
Cc1ccc(NC(=O)C2CCC(=O)N2C(=O)OCc2ccccc2)cc1 (stereo not shown) | -23.5
CN(CC(=O)Nc1cccc(F)c1)CC(=O)Nc1cccc([N+](=O)[O-])c1 | -39.7
CCc1cccc(CC)c1NC(=O)C1CCN(C(=O)c2ccco2)CC1 | 2.93
c1ccc(-n2ncc3c(NCc4ccccn4)ncnc32)cc1 | 0.854

Compound | hERG current change (%, negative = inhibition) at 10uM [%]
CCCCCCCCCC[N+](C)(C)CC/C=C1/c2ccccc2Sc2ccc(Cl)cc21.[Br-] | -76.6
COc1ccc(C(=O)N2CCC(n3nccc3NC(=O)C3CC3)CC2)c(OC)c1OC | 24.7
O=C(Nc1c(C(=O)c2ccccc2)oc2ccccc12)c1cc(-c2ccccc2O)n[nH]1 | 9.34
Cc1cc2ccccc2n1CCNC(=O)c1cccs1 | -0.757
S=C(N/N=C/c1ccc2ncccc2c1)Nc1ccccc1 | 63.6
Cc1ccc2occ(CN3CC4CC(C3)c3cccc(=O)n3C4)c(=O)c2c1 (stereo not shown) | -63.9
CCc1ccc2nc(Nc3nc(COC)cc(=O)[nH]3)nc(C)c2c1 | -73.3
Cn1cc(C(=O)N2CCN(c3cccc(Cl)c3)CC2)c(=O)c2cc(S(=O)(=O)N3CCOCC3)ccc21 | -17.6
Cc1ccc(NC(=O)[C@H](Cc2ccccc2)NC(=O)[C@@H]2Cc3ccccc3CN2)c(C)c1 | -5.23
O=S(=O)(NCC(c1ccco1)N1CCN(c2ccc(F)cc2)CC1)c1ccc(F)cc1 (stereo not shown) | -0.721
CC1(C)CC(=O)C2=C(C1)Oc1ncn(CCO)c(=N)c1C2c1ccccc1 (stereo not shown) | -35.3
Cc1ccc(CS(=O)(=O)CCC(=O)NCCN2CCCCC2C)cc1 (stereo not shown) | -2.59
O=C(NNc1cccc(Cl)n1)C(F)(F)F | 17.2
O=C(NCc1ccccc1CN1CCCC1)c1cccc(S(=O)(=O)Nc2ccc(F)cc2)c1 | -75.2
COC(=O)c1cc2ccsc2n1Cc1nc(-c2ccc(Cl)cc2)oc1C | 7.33
CCn1cnc2cc(NCc3cccs3)ccc21 | -15.9
COc1ccc(CN2CCN(CCCc3ccccc3)C(CCO)C2)cc1OC (stereo not shown) | -72.8
O=C(NC1CCN(Cc2ccccc2)CC1)c1ccccc1OCc1ccccc1Cl | -69.2
O=C(Nc1ccc(Br)cc1)N1CCCC(O)C1 (stereo not shown) | 6.54
O=C(c1cccc(S(=O)(=O)N2CCc3ccccc32)c1)N1CCc2ccccc2C1 | -13
C=C(C)CNC(=S)N/N=C1\CCCCc2ccccc21 | -60.3
CCOc1ccc(C(=O)C[n+]2ccc(C(=O)NCCO)cc2)cc1.[Br-] | 18.3
